Hits are enriched below; roughly 2.9% of the tested compounds scored in any of these assays.
PLCb3 inh = PLC-beta3 (human) inhibition, primary screen; Q01970; Purified PLC-beta3, fluorogenic substrate, fluorescence; AID 720704; 0.18% of 370,000 active; inhibition, % at 12.2 µM; in the data active means inhibition above about 11%;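 further: 0% = median of compound wells on plate and 100% = full blocker control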
proKLK7 act = proKLK7 (human) activation, primary screen; P49862; purified proKLK7, EDANS-DABCYL substrate fluorescence; 100% is mature enzyme control, 0% vehicle; activation, % at 7 µM; 0.9% of 370,000 active; AID 652039;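 active means activation above the mean of all tested compounds plus 3 SD, computed per campaign excluding outliers beyond control limits, cut at about 13% in these data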
PLCg1 inh = inhibitors of human phospholipase C gamma1. purified PLC-gamma1, fluorogenic substrate, fluorescence. inhibition, % at 12.2 µM. P19174. 0.84% of 370,000 active. AID 720700; in the data active means inhibition above about 9.5%
ADAM10 inh = inhibits human ADAM10 | 0.62% of 370,000 active | recombinant ADAM10, EDANS/DABCYL FRET peptide cleavage, 3 h | inhibition, % at 7 µM | AID 720582 | O14672;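 active means inhibition above a per-campaign cutoff equal to the mean of compounds falling between control-based bounds plus 3 SD, cut at about 20% in these data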;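 further: 0% = DMSO wells while the 100% control is not disclosed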
ADAM17 inh = inhibits human ADAM17; inhibition, % at 6.95 µM; 0.83% of 370,000 active; P78536; recombinant ADAM17, EDANS/DABCYL FRET peptide cleavage;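 active means inhibition above the mean of compounds lying between control limits plus 3 SD, set per campaign, cut at about 8.5% in these data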;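 further: 0% = DMSO-only wells as the low control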
proKLK7 act conf = confirmation of human kallikrein-7 zymogen activators; shares compounds with proKLK7 act; AID 686949; purified proKLK7, EDANS-DABCYL substrate fluorescence; scaled: vehicle 0, mature enzyme 100; activation, % at 7 µM; 68% of 3,200 active;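 active means activation, as change over the incubation, above the mean of all tested compounds plus 3 SD, cut at about 13% in these data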
EDANS interfere = fluorescence interference counter-screen for KLK7 activators; shares compounds with proKLK7 act; EDANS-DABCYL substrate fluorescence interference, no enzyme, 4 h; solvent 0%, active enzyme control 100%; 80% of 3,200 active; activation, % at 7 µM; AID 686952;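 active means activation above the all-compound mean plus 3 SD, ignoring values outside control-based bounds, cut at about 4.8% in these data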;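 further: value is the 4 h activation minus the activation read at time zero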
EDANS interf = EDANS fluorescence interference in dose response, no enzyme; EDANS-DABCYL peptide fluorescence interference; AID 720493; EC50, µM; shares compounds with proKLK7 act; 20% of 250 active;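 active means compounds that raise the fluorescence signal in this interference counterscreen, with EC50 at or below 10 µM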;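 further: intact quenched peptide substrate alone read at 355 nm excitation and 520 nm emission; signal is fluorescence gain from T0 to T4 after four hours at room temperature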
An asterisk follows results filed as active; i = inactive; . = no result shown; ! = not confirmed by another sample.

SMILES	PLCb3 inh	proKLK7 act	PLCg1 inh	ADAM10 inh	ADAM17 inh	proKLK7 act conf	EDANS interfere	others
CCOC(=O)NN1C(=O)c2ccccc2NC1c1ccccc1 (stereo not given)	i	19.8*	i	i	-384.4	21.1*	23.8*
CNC(=O)c1ccc(-c2ccc(OC)cc2)s1	i	50.3*	i	i	i	55.9*	65.5*
CC(NC(=O)c1ccco1)C(=O)N1CCN(c2cccc(C(F)(F)F)c2)CC1 (stereo not given)	-3.7	0.3	3.3	-6.5	0.7	.	.
O=C(NCC(c1ccccc1)c1ccccc1)[C@H](Cc1ccccc1)NC1(C(=O)NC2CCCCC2)CCCC1	1.3	.	-0.4	2.0	-2.3	.	.
CNC(=S)N1C2CCCC1CC(NC(=O)c1ccc(F)cc1)C2 (stereo not given)	-6.5	-0.2	-0.2	5.4	0.1	.	.
Cc1ccc(NC(=O)CSC(C)C(=O)OCc2cc(=O)oc3cc(O)ccc23)cc1 (stereo not given)	i	241.2*	-486.6	i	-351.1	314.3*	275.5*
Cc1ccc2c(c1)[C@H]1[C@H](CO2)[C@H](c2ccccc2)[C@]2(C)C(=O)Nc3ccc(Cl)cc3C(=O)N12	-6.8	-2.4	2.9	28.6*	11.3*	.	.
C=CCn1c2ccccc2n2nc(C)c(=O)nc12	-363.3	4.4	-284.9	-248.3	-57.3	.	.
CCOC(=O)N1CCN(C(=O)COc2cc(C)c(Cl)c(C)c2)CC1	2.5	-0.5	2.6	4.4	-0.2	.	.
Cc1ccc([C@H]2C(C(=O)O)=CC[C@@H](c3ccc(C)cc3)N2S(=O)(=O)c2ccccc2C)cc1	-2.4	0.1	0.3	2.0	-2.5	.	.
COCCn1nnnc1C(c1cc2cccc(C)c2[nH]c1=O)N1CCN(c2ccccc2F)CC1 (stereo not given)	-52.2	20.3*	-43.7	-48.9	-12.3	17.0*	17.4*
N#C/C(=N\Nc1ccccc1Cl)C(=O)c1ccccc1	-3.0	0.2	-0.8	-9.1	-4.4	.	.
CCCCN(CCCNC(=O)C1CCCN(S(=O)(=O)CC)C1)Cc1ccccc1 (stereo not given)	0.8	0.1	-1.0	-5.0	-4.0	.	.
CCN1c2ccccc2-c2nc3ccccc3n2C1c1ccco1 (stereo not given)	i	27.1*	i	i	i	-9.2	-13.0
CSCCC(NS(=O)(=O)c1ccccc1)C(=O)OCc1cc(=O)oc2cc(O)ccc12 (stereo not given)	i	435.4*	i	i	-420.4	497.9*	529.0*
Nc1nc(-c2ccc3ccccc3c2)c(C2(O)C(=O)Nc3c(Br)cc(F)cc32)s1 (stereo not given)	-1.1	0.3	9.4	1.6	4.8	.	.
CCOC(=O)c1cc2c(=O)n3ccccc3nc2n(C(C)C)c1=NC(=O)c1ccncc1	i	37.2*	i	i	i	56.2*	61.6*
COc1ccc(CCCNC(=O)C2CCC(=O)N(Cc3ccccc3F)C2)cc1 (stereo not given)	-11.2	-0.7	3.4	-4.6	-4.8	.	.
Cc1ccc(NC(=O)CN(C)Cc2ccc(Cl)cc2)cc1	-2.7	0.0	0.7	6.6	8.8*	.	.
Cc1coc2c1c(C)cc1oc(=O)c(CC(=O)NCC(=O)O)c(C)c12	i	15.9*	i	i	-374.0	57.1*	59.4*
CCOC(=O)c1cnn2c(C(F)(F)F)cc(-c3ccccc3)nc12	-183.9	18.6*	-162.2	-94.5	-30.3	-68.8	-73.3
O=C(NCc1ccc(F)cc1)c1ccc(CS(=O)(=O)Cc2ccc(F)cc2)o1	0.2	0.2	2.2	5.2	5.8	.	.
CCN(CC)C(=O)/C(=C\c1ccc2c(c1)OCO2)NC(=O)c1ccc(Br)cc1	-2.7	0.6	-2.7	-1.2	1.5	.	.
CC(=O)N1CCC2(CC1)CC(=O)c1cc(OCC(=O)N3CCCC3)ccc1O2	i	40.2*	i	i	-369.1	52.5*	55.3*
CCc1cc2c(COC(=O)c3cccc(S(C)(=O)=O)c3)cc(=O)oc2cc1O	-398.1	507.6*	-252.1	-391.1	-158.1	567.6*	558.8*
COc1ccc(-c2coc3cc(OC(C)=O)c(OC)cc3c2=O)cc1	-363.1	42.9*	-270.1	-332.6	-83.2	153.5*	110.6*

Bioassay records as filed in PubChem.
